# Assay results reported in PubChem BioAssay (Tox21).
# Records with an inconclusive call do not appear. A call without a number means that no potency is given here. Calls of active or inactive are those of the source. Calls follow the shape of the dose curve; as a rule, active = well fitted curve in the direction sought with a large enough effect in the repeat runs; inconclusive = weak or mixed curves; inactive = no such curve, though single readings can be large; an effect the other way counts as inactive or inconclusive.
# Experiment: qHTS assay to identify small molecule antagonists of the retinoic acid receptor (RAR) signaling pathway (AID 1159552; also: nearly all actives have a fitted effect of over 50% in size)
# Conditions: C3RL4 RARE luciferase reporter, retinol-stimulated, 6 h; series mostly up to 92.4 µM
# Method in brief: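 Quantitative HTS in C3RL4 RARE-luciferase reporter cells. Compounds were added with 1 uM (final) retinol; luminescence was read after 6 hr.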
SMILES,Potency,"activity, negative = inhibition"
CC(CC(=O)O)CC(C)(C)C (stereo unspecified),inactive,
Nc1ccc(/C=C/c2ccc(N)cc2S(=O)(=O)O)c(S(=O)(=O)O)c1,,3.51% [at 0.349 µM] (inactive)
COc1ccc(NS(=O)(=O)c2ccc(N)cc2)nn1,inactive,
CCCCCCCCCCCCC1CO1 (stereo unspecified),inactive,
CC(C)C(=O)c1ccccc1,inactive,
CCCCCCCCCCC,inactive,
CC(Cl)COP(=O)(OCC(C)Cl)OCC(C)Cl (stereo unspecified),inactive,
CN(C)CCOCCN(C)CCO,inactive,
CC(C)(CO)[C@@H](O)C(=O)NCCCO,inactive,
CC(=O)OC(C)c1ccccc1 (stereo unspecified),inactive,
C=CCOCC(CO)(COCC=C)COCC=C,inactive,
Cc1ncc([N+](=O)[O-])n1CC(O)CCl (stereo unspecified),inactive,
CCCCC(CC)COC(=O)c1ccccc1 (stereo unspecified),inactive,
CCN(CCO)c1cccc(C)c1,inactive,
CN=C(NC#N)NCCSCc1csc(N=C(N)N)n1,inactive,
CC1CCC(C(C)(C)S)C(=O)C1 (stereo unspecified),inactive,
O=CN1CCOCC1,inactive,
Cc1c(C(C)C)c(=O)n(-c2ccccc2)n1C,inactive,
CCCCCCCCCCCCCCCCCCN(C)C,inactive,

SMILES,Potency,"activity, negative = inhibition"
O=C(O)CCNC(=O)c1ccccc1,inactive,
COc1ccc(OC)c(NC(=O)CC(C)=O)c1,inactive,
CCN(CCC#N)c1ccccc1,inactive,
O=C(CN1CCN(Cc2ccc3c(c2)OCO3)CC1)N1c2ccccc2Sc2ccccc21,inactive,
O=C(O)c1ccccc1C(=O)Nc1ccc(S(=O)(=O)Nc2nccs2)cc1,inactive,
O=c1[nH]c(=O)c2ccccc2o1,inactive,
CCC1COC(=O)O1 (stereo unspecified),inactive,
C=CCOc1cc(Cl)ccc1C(=O)NCCN(CC)CC,inactive,
Cc1cccc(NC(=S)N(C)C)c1,inactive,
O=C(COCCOCCOCC(=O)Nc1c(I)cc(I)c(C(=O)O)c1I)Nc1c(I)cc(I)c(C(=O)O)c1I,inactive,
C=CCOc1c(Br)cc(Br)cc1Br,inactive,
NC(=O)NC(=O)Cc1ccccc1,inactive,
FC(F)(F)/C(=N\OCC1OCCO1)c1ccc(Cl)cc1,inactive,
CCOc1ccc(NC(=O)OC(C)C)cc1OCC,inactive,
CC(=O)/C=C/c1ccco1,inactive,
CCC(=O)OCCC(C)CCC=C(C)C (stereo unspecified),inactive,
CCCCCCCCC(=O)OCC,inactive,
CCCCCCCCCCCCCCCCI,,-6.93% [at 19 µM] (inactive)

# Experiment: qHTS assay to identify small molecule agonists of the retinoic acid receptor (RAR) signaling pathway (AID 1159553)
# Conditions: C3RL4 RARE luciferase reporter, agonist, 6 h; activation: at 73.3 µM (top of the series)
# Method in brief: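 Activation of retinol signaling was monitored via a RARE luciferase reporter in C3RL4 cells. After 6 hr compound treatment at 37 C, detection reagent was added for 30 min at room temperature before luminescence reading.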
SMILES,Potency,activation
CC(CC(=O)O)CC(C)(C)C (stereo unspecified),inactive,
Nc1ccc(/C=C/c2ccc(N)cc2S(=O)(=O)O)c(S(=O)(=O)O)c1,,-0.705% [at 0.756 µM] (inactive)
COc1ccc(NS(=O)(=O)c2ccc(N)cc2)nn1,inactive,
CCCCCCCCCCCCC1CO1 (stereo unspecified),inactive,
CC(C)C(=O)c1ccccc1,inactive,
CCCCCCCCCCC,inactive,
CC(Cl)COP(=O)(OCC(C)Cl)OCC(C)Cl (stereo unspecified),inactive,
CN(C)CCOCCN(C)CCO,inactive,
CC(C)(CO)[C@@H](O)C(=O)NCCCO,inactive,
CC(=O)OC(C)c1ccccc1 (stereo unspecified),inactive,
C=CCOCC(CO)(COCC=C)COCC=C,inactive,
Cc1ncc([N+](=O)[O-])n1CC(O)CCl (stereo unspecified),inactive,
CCCCC(CC)COC(=O)c1ccccc1 (stereo unspecified),inactive,
CCN(CCO)c1cccc(C)c1,inactive,
CN=C(NC#N)NCCSCc1csc(N=C(N)N)n1,inactive,
CC1CCC(C(C)(C)S)C(=O)C1 (stereo unspecified),inactive,
O=CN1CCOCC1,inactive,
Cc1c(C(C)C)c(=O)n(-c2ccccc2)n1C,inactive,
CCCCCCCCCCCCCCCCCCN(C)C,inactive,

SMILES,Potency,activation
O=C(O)CCNC(=O)c1ccccc1,inactive,
COc1ccc(OC)c(NC(=O)CC(C)=O)c1,inactive,
CCN(CCC#N)c1ccccc1,inactive,
O=C(CN1CCN(Cc2ccc3c(c2)OCO3)CC1)N1c2ccccc2Sc2ccccc21,inactive,
O=C(O)c1ccccc1C(=O)Nc1ccc(S(=O)(=O)Nc2nccs2)cc1,inactive,
O=c1[nH]c(=O)c2ccccc2o1,inactive,
CCC1COC(=O)O1 (stereo unspecified),inactive,
C=CCOc1cc(Cl)ccc1C(=O)NCCN(CC)CC,inactive,
Cc1cccc(NC(=S)N(C)C)c1,inactive,
O=C(COCCOCCOCC(=O)Nc1c(I)cc(I)c(C(=O)O)c1I)Nc1c(I)cc(I)c(C(=O)O)c1I,inactive,
C=CCOc1c(Br)cc(Br)cc1Br,inactive,
NC(=O)NC(=O)Cc1ccccc1,inactive,
FC(F)(F)/C(=N\OCC1OCCO1)c1ccc(Cl)cc1,inactive,
CCOc1ccc(NC(=O)OC(C)C)cc1OCC,inactive,
CC(=O)/C=C/c1ccco1,inactive,
CCC(=O)OCCC(C)CCC=C(C)C (stereo unspecified),inactive,
CCCCCCCCC(=O)OCC,inactive,
CCCCCCCCCCCCCCCCI,inactive,

# Experiment: qHTS assay to identify small molecule antagonists of the estrogen related receptor (ERR) signaling pathway from Tox21 library - cell viability counter screen (AID 1224834); also: nearly all actives have a fitted effect of over 30% in size
# Conditions: ERR reporter cells viability, CellTiter-Fluor, 17.5 h; series mostly up to 92.4 µM
# Method in brief: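 CellTiter-Fluor fluorescence measured; ERR cells; 17.5 h compound incubation at 37 C; 30 min reagent step.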
SMILES,Potency,"viability change, negative = cytotoxic"
CC(CC(=O)O)CC(C)(C)C (stereo unspecified),inactive,
Nc1ccc(/C=C/c2ccc(N)cc2S(=O)(=O)O)c(S(=O)(=O)O)c1,,2.37% [at 0.349 µM] (inactive)
COc1ccc(NS(=O)(=O)c2ccc(N)cc2)nn1,inactive,
CCCCCCCCCCCCC1CO1 (stereo unspecified),inactive,
CC(C)C(=O)c1ccccc1,inactive,
CCCCCCCCCCC,inactive,
CC(Cl)COP(=O)(OCC(C)Cl)OCC(C)Cl (stereo unspecified),inactive,
CN(C)CCOCCN(C)CCO,inactive,
CC(C)(CO)[C@@H](O)C(=O)NCCCO,inactive,
CC(=O)OC(C)c1ccccc1 (stereo unspecified),inactive,
C=CCOCC(CO)(COCC=C)COCC=C,inactive,
Cc1ncc([N+](=O)[O-])n1CC(O)CCl (stereo unspecified),inactive,
CCCCC(CC)COC(=O)c1ccccc1 (stereo unspecified),inactive,
CCN(CCO)c1cccc(C)c1,inactive,
CN=C(NC#N)NCCSCc1csc(N=C(N)N)n1,inactive,
CC1CCC(C(C)(C)S)C(=O)C1 (stereo unspecified),inactive,
O=CN1CCOCC1,inactive,
Cc1c(C(C)C)c(=O)n(-c2ccccc2)n1C,inactive,
CCCCCCCCCCCCCCCCCCN(C)C,inactive,

SMILES,Potency,"viability change, negative = cytotoxic"
O=C(O)CCNC(=O)c1ccccc1,inactive,
COc1ccc(OC)c(NC(=O)CC(C)=O)c1,inactive,
CCN(CCC#N)c1ccccc1,inactive,
O=C(CN1CCN(Cc2ccc3c(c2)OCO3)CC1)N1c2ccccc2Sc2ccccc21,inactive,
O=C(O)c1ccccc1C(=O)Nc1ccc(S(=O)(=O)Nc2nccs2)cc1,inactive,
O=c1[nH]c(=O)c2ccccc2o1,inactive,
CCC1COC(=O)O1 (stereo unspecified),inactive,
C=CCOc1cc(Cl)ccc1C(=O)NCCN(CC)CC,inactive,
Cc1cccc(NC(=S)N(C)C)c1,inactive,
O=C(COCCOCCOCC(=O)Nc1c(I)cc(I)c(C(=O)O)c1I)Nc1c(I)cc(I)c(C(=O)O)c1I,inactive,
C=CCOc1c(Br)cc(Br)cc1Br,inactive,
NC(=O)NC(=O)Cc1ccccc1,inactive,
FC(F)(F)/C(=N\OCC1OCCO1)c1ccc(Cl)cc1,inactive,
CCOc1ccc(NC(=O)OC(C)C)cc1OCC,inactive,
CC(=O)/C=C/c1ccco1,inactive,
CCC(=O)OCCC(C)CCC=C(C)C (stereo unspecified),inactive,
CCCCCCCCC(=O)OCC,inactive,
CCCCCCCCCCCCCCCCI,,1.65% [at 19 µM] (inactive)
